# In the library only some 1.1% were active in any assay of this set; here they are far more common.
# HTR5A ag: HTR5A agonism, opioid heterodimer counter-screen | activation, % at 9.3 µM | 340,000 tested, 0.61% active | HTR5A agonist assay, luminescence, cell-based; in the data active = activation mostly above about 9.5%, no sharp cut-off; inactive = mostly below about 7.6%;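 note: 0% = cells with vehicle only and 100% = reference agonist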
# Target sequence (P47898 whole entry, looked up): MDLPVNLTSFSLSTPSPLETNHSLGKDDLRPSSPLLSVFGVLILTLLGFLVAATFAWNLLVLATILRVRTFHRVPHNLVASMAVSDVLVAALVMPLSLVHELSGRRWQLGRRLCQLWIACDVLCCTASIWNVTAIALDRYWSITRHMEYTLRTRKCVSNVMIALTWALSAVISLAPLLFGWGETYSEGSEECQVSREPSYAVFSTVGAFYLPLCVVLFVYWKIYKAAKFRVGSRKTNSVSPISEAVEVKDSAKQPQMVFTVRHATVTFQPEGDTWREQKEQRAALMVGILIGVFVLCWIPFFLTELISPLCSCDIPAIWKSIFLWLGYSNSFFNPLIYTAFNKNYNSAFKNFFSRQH
# OPRM1-OPRD1 ag: OPRM1-OPRD1 heterodimerization agonism; activation, % at 9.3 µM; AID 504326; cells, luminescence; 340,000 tested, 0.3% active; in the data active = activation above about 18%;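 note: 0% = vehicle-treated cells and 100% = reference agonist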
# MOR-DOR inv ag: inverse agonists of human mu-delta opioid receptor heterodimerization; cell-based MOR-DOR heterodimer luminescence, inverse agonism; inhibition, % at 9.3 µM; 340,000 tested, 0.21% active; in the data active = inhibition above about 22%, passing the limit was not always enough;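 note: 0% = cells with DMSO and 100% = wells without cells with DMSO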
# HTR5A inv ag: counter-screen for OPRM1-OPRD1 inverse agonists: human HTR5A inverse agonism | HTR5A cell line, luminescence | inhibition, % at 9.3 µM | 340,000 tested, 0.083% active | AID 504634 | P47898; in the data active = inhibition mostly above about 23%, no sharp cut-off; inactive = mostly below about 18%;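 note: 0% = cells with DMSO and 100% = no-cell wells with DMSO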
# Numbers without * were called inactive.
SMILES,HTR5A ag,OPRM1-OPRD1 ag,MOR-DOR inv ag,HTR5A inv ag
CCCNC(=O)C1CCC(CNS(=O)(=O)c2ccc3c(c2)CC(C)N3C(C)=O)CC1 (stereo not drawn),-1.7,-3.5,18.5,12.9
COc1ccc(N(C(=O)CCl)C(C(=O)NCCc2ccccc2)c2cccs2)cc1 (stereo not drawn),54.6*,68.1*,-360.4,-65.7
NCCCCCC(=O)Nc1ccncc1,-2.4,0.9,-4.6,28.6
COc1ccc(NC(=O)C2CCN(C(=O)c3cccs3)CC2)cc1OC,1.6,-0.1,0.8,-23.5
CC(=O)N1C(=O)/C(=C2\SC(=S)N(c3c(C)n(C)n(-c4ccccc4)c3=O)C2=O)c2ccccc21,-4.9,3.7,-22.9,0.9
CCOc1ccc(C(=O)Nc2cccc([N+](=O)[O-])c2)cc1Br,9.2*,3.8,-18.5,-22.1
CC(=O)c1ccc(S(=O)(=O)Nc2ccc(C(=O)N3CCC3)cc2)cc1,-5.4,-4.1,21.2,14.7
CCCn1nc([N+](=O)[O-])c(C(C#N)c2nc3ccccc3o2)c(Cl)c1=O (stereo not drawn),-1.4,-1.9,10.6,6.3
COC(=O)C1=C(O)/C(=C\c2ccc(CNC(=O)C(=O)Nc3ccc(C)cc3)o2)N=C1C,-5.8,0.3,-1.5,12.7
COc1ccc(-n2c(N)c(C(=O)NCc3ccco3)sc2=S)cc1,5.3,-2.7,15.7,-22.6
COc1ccc(Nc2nc(Nc3ccc(OC)cc3)nc(-n3[nH]c(=O)c(C)c3C)n2)cc1,-2.8,-3.4,17.4,42.6*
C/C=C(\C)CN1CCC(n2nccc2NC(=O)CCCc2ccccc2)CC1,11.9*,-1.0,5.5,9.0
CC1=NNC(=O)/C1=C\c1cn(-c2ccccc2)nc1-c1ccc(F)cc1,16.6*,7.0,-34.2,-45.9
CC12CCC(=O)N1C(C(=O)NNC(=O)COc1ccccc1F)CS2 (stereo not drawn),1.8,-2.3,8.9,-17.9
Cc1cccc(N2CCN(S(=O)(=O)c3ccc4c(c3)NC(=O)CS4)CC2)c1C,11.8*,11.0,-56.0,-14.7
CCc1cc(=O)oc2c(C)c(OCC(=O)NCCCN3CCOCC3)ccc12,8.2,-1.3,6.9,5.2
Cc1ccc(OC(=O)c2cccc([N+](=O)[O-])c2)c(-n2nc3ccccc3n2)c1,-2.2,-2.5,14.9,5.8
CC(=O)Nc1nc(-c2cccs2)cs1,-0.8,-2.7,15.2,5.1
COc1ccc(Nc2nc(OC)nc(OC)n2)cc1,-3.1,-3.8,17.6,11.6
Cc1ccc(NC(=O)c2ccc3ccccc3n2)nc1,13.9*,-0.8,4.6,-50.5
Cc1cc(C(=O)CCl)c(C)n1CCc1ccc(Cl)cc1,16.7*,18.9*,-94.1,-6.2
CCOC(=O)CNC(=O)CSc1nc(N(C)C)nc(N2CCOCC2)n1,11.2*,2.8,-12.9,-10.9
COc1cc(S(=O)(=O)N2CCN=C2c2ccccc2)c(OC)cc1Cl,2.7,1.1,-5.6,0.1
O=C(NNS(=O)(=O)c1ccc(F)cc1)c1ccccc1F,12.0*,-2.9,14.4,-45.2
CNC(=O)c1cc(C(=O)c2ccccc2Br)c[nH]1,-2.9,-3.5,16.2,10.4
SMILES,HTR5A ag,OPRM1-OPRD1 ag,MOR-DOR inv ag,HTR5A inv ag
CCCCCCCN(C(=O)CCl)c1cccc(C)c1,84.4*,79.3*,-426.3,-128.7
COc1c2ccoc2c(OC(C)=O)c2oc(C)cc(=O)c12,9.8*,-3.6,18.2,-36.5
O=S(=O)(c1ccc(Cl)cc1)N1CCN(c2nc(-c3cccs3)nc3ccccc23)CC1,5.6,-1.8,9.6,-19.4
CCCCCCCOC1(c2ccccc2)OC(=O)c2ccccc21 (stereo not drawn),-1.1,0.1,-0.7,-10.8
CSc1nc(Oc2ccc(=O)[nH]n2)nc(N(C)C)n1,-0.2,-1.9,9.6,-9.0
Cc1sc(NC(=O)CSc2nnc(COc3ccccc3)n2C)c(C#N)c1C,3.2,13.5,-82.0,-8.5
CSc1ncccc1C(=O)OCC(=O)NCc1ccccc1,12.9*,-3.2,12.5,12.3
COC(=O)NNC(=O)c1ccc(Cl)cc1Cl,-0.6,0.4,-2.2,-16.4
COc1cc(/C=C2\SC(=O)N(CCNC(=O)c3cnc(C)cn3)C2=O)cc(OC)c1OC,-2.3,-3.2,15.3,-8.0
Cc1cc(NC(=O)CN2CCN(S(=O)(=O)c3ccc4ccccc4c3)CC2)no1,10.2*,5.0,-28.2,-36.4
O=C(O)C1C2CCC(C2)C1C(=O)NCCc1ccccc1 (stereo not drawn),9.4*,-1.0,4.7,-34.8
CCN(c1ccccc1)S(=O)(=O)c1ccc2c(c1)CCCN2C(C)=O,10.8*,-1.1,5.5,15.4
Cc1ccccc1OCC(=O)NC1=NCCS1,-1.7,-1.3,5.5,4.6

# High-throughput results as filed in PubChem BioAssay.
